# From PubChem
# Only some compounds are listed: those with a hit (about 11% of all), similar ones and a draw of the others.
# hNpr1 antagonist: human Npr1 receptor antagonism; HEK293 hNpr1 GloSensor cGMP, ANP-stimulated luminescence; Potency, µM (titrated, usually from 46.3 µM), for the others: at the highest dose activity change, negative = inhibition, actives largely listed as inhibitors; P16066; 76,000 compounds, 1.6% hits; calls by dose curve; further: nearly all actives have a fitted effect of over 60% in size
#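 Compound pre-incubated 30 min at room temperature on GloSensor-loaded HEK293 cells stably carrying hNpr1 and the pGS-40F cGMP biosensor. Stimulation uses hNppA at 0.1 nM final; luminescence is taken at baseline and 20 min post-agonist.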
# Luciferase inh: inhibitors of firefly (Photinus pyralis) luciferase; 76,000 compounds, 2.5% hits; Potency, µM (top dose mostly 115 µM), hits mostly inhibitors; purified P. pyralis luciferase, luminescence, biochemical; P08659; further: nearly all actives have a fitted effect of over 65% in size
# Target sequence (P08659 whole entry, looked up): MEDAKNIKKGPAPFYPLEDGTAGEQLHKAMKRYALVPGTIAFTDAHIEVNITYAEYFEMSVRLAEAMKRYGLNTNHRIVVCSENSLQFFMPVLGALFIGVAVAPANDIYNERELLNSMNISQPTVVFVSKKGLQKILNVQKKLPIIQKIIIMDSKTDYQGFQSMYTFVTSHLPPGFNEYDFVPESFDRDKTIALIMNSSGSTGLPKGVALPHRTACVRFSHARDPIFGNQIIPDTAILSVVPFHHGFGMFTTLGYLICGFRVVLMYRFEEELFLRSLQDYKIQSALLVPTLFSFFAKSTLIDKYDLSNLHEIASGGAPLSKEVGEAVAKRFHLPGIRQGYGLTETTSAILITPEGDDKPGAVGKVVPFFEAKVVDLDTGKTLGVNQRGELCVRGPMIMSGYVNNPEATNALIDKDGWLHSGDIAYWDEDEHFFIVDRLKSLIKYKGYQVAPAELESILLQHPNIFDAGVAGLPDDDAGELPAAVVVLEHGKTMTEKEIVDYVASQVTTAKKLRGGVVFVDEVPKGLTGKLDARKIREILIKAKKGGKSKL
#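 FLuc 10nM, D-luciferin 10uM, ATP 10uM, Mg acetate 10mM, Tris acetate pH 7.5, Tween/BSA; cpd qHTS; enzyme added last; CCD luminescence.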
# HEK293 tox: HEK 293 cell cytotoxicity; 94,000 compounds, 6.6% hits; Potency, µM (doses to about 115 µM), for inactives: at the top dose activity change, negative = cytotoxicity, most hits filed as inhibitors; HEK 293 viability, ATP luminescence (CellTiter-Glo), 48-72 h; AID 1345083; further: nearly all actives have a fitted effect of over 60% in size
#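 Viability of HEK 293 cells, plated at 250 cells/well, was judged by cellular ATP after compound treatment for 48 or 72 hr. Luminescence was imaged 10 min after CellTiter-Glo addition at room temperature.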
# 3T3 cytotox: NIH 3T3 cell cytotoxicity; NIH 3T3 viability, CellTiter-Glo ATP luminescence, 48-72 h; Potency, µM (titrated, usually from 96.7 µM), without a hit: at the highest dose activity change, negative = cytotoxicity, actives largely listed as inhibitors; 94,000 compounds, 4.3% hits; further: nearly all actives have a fitted effect of over 55% in size
#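 Mouse fibroblast NIH 3T3 cells, 400 per well, received compound via pintool and were incubated for 48 or 72 hr prior to CellTiter-Glo ATP luminescence measurement.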
# An asterisk follows results filed as active; i = inactive; ? = inconclusive; · = no result shown; [ ] = another dose, or the depositor's remark. Unless noted, the call rests on the fitted dose curve; in most records, active means well fitted curve in the direction sought with a large enough effect; inconclusive means small, poorly fitted or top-dose-only effect, or another doubt; inactive means no such curve, though single readings can be large; an effect the other way counts as inactive or inconclusive. On the % scale 0 is the no-effect control and ±100 the full control effect; potency means the concentration at half of the fitted maximal effect.
SMILES,hNpr1 antagonist,Luciferase inh,HEK293 tox,3T3 cytotox
O=C(NC1CCCCC1)c1nc2sccn2c1-c1ccccc1,·,·,63.1µM*,?
O=C(NCC(F)(F)F)c1ccc2oc(-c3cccnc3)nc2c1,·,·,?,-26.4%
Cc1cccc(OCC(=O)N2CCC(Cc3nc(-c4cnccn4)no3)CC2)c1,-2.8%,i,-23.1%,?
Cc1cccc(-c2cccc(CN3CCC(NC(=O)Nc4ccc(Cl)cc4)CC3)c2)c1,·,·,6.31µM*,11.2µM*
O=C(C1CCCN1c1nccc(Nc2ccccc2F)n1)N1CCC(Cc2ccccc2)CC1 (stereo not drawn),·,·,28.2µM*,39.8µM*
Cc1nn2c(c1-c1ccccc1OCc1ccccc1)N(Cc1cccnc1)CCC2,-20.0%[70.6 µM],i,63.1µM*,?
COc1ncccc1CNC[C@H]1Cn2cc(-c3ccc4c(c3)OCCCO4)nc2CO1,-2.1%[70.6 µM],50.1µM*,89.1µM*,?
CC1CCN(CC2CCCN(C(=O)c3cccc(F)c3)CC2)CC1 (stereo not drawn),·,·,i,-5.9%
Cc1cccc(C(=O)N2CC(Oc3ccc(-c4nc(-c5ccccc5)no4)cc3)C2)c1,-5.5%,i,?,-27.8%
O=C(Nc1nccs1)[C@@H]1C[C@@H](c2cccc(C(F)(F)F)c2)N(CC2CCOCC2)C1,-19.9%[70.6 µM],i,?,79.4µM*
CCCCCC(=O)N[C@H]1C[C@@H](Cc2cc(COc3ccccc3)on2)C1(C)C,?,i,?,39.8µM*
Cc1ccccc1CCC1CCCNC1 (stereo not drawn),6.0%,i,-18.6%,-17.6%
O=C(COc1ccccc1)N[C@H]1CO[C@H]2[C@@H]1OC[C@@H]2n1cc(CC2CCCCC2)nn1,6.3%[70.6 µM],i,-10.9%[172 µM],39.8µM*
O=C(C[C@@H]1CCNC[C@@H]1Cc1cc(CSc2ccccc2)on1)Nc1ccccc1,-14.7%[70.6 µM],i,44.7µM*,70.8µM*
COc1cccc(-c2cc3c(=O)n(CC(O)c4ccc(C(C)C)cc4)ccn3n2)c1 (stereo not drawn),-23.4%,i,?,?
O=C(c1nc2sccn2c1-c1ccc(C(F)(F)F)cc1)N1CCCCC1,·,·,?,-29.6%
CC1=C[C@@H](CNC(=O)c2ccccc2)[C@H](C(C)C)C[C@H]1Cc1nnc(-c2cncn2C)o1,-15.0%[70.6 µM],i,79.4µM*,100µM*
CC(C)C[C@@H]1N[C@H](C(=O)NCCOc2ccccc2)Cc2c[nH]c3cccc1c23,-28.9%[70.6 µM],i,?,28.2µM*
Cc1ccc(S(=O)(=O)Nc2ccc3c(c2)CN(CCc2ccc(F)cc2)C(=O)C(C)O3)cc1F (stereo not drawn),-18.3%,i,?,?
COc1cc(NC(=O)c2ccc3c(c2)N(C)C2CCCCCN2C3=O)cc(OC)c1OC (stereo not drawn),-19.9%,i,39.8µM*,35.5µM*
CCn1nc(CC(C)C)cc1C(=O)N(C)C1CCCN(C2Cc3ccccc3C2)C1 (stereo not drawn),0.5%,i,?,?
CC#CCn1cc2c3c(cccc31)[C@H](CC(C)C)N[C@H](C(=O)N1CCOCC1)C2,7.0%[70.6 µM],i,?,?
CC(=O)N1CC(N2C(=O)c3c(c(C)nn3-c3ccccc3)C2C)C1 (stereo not drawn),·,·,-3.4%[172 µM],?
CC1=C[C@@H](CNCc2ccc(F)cc2)[C@H](C(C)C)C[C@H]1Cc1nnc(-c2cncn2C)o1,-3.5%[70.6 µM],i,44.7µM*,?
COc1cc(Cl)ccc1C(=O)N[C@@H]1CN(S(C)(=O)=O)C[C@H]1CN(C)C,2.7%,i,i,-8.7%
SMILES,hNpr1 antagonist,Luciferase inh,HEK293 tox,3T3 cytotox
O=C(CC1CCOC2(CCN(C(=O)c3cccs3)CC2)C1)N1CCCC1 (stereo not drawn),·,·,-8.3%,-17.1%
O=c1[nH]c(C2CCCN(Cc3cccc(-c4cccs4)c3)C2)nc2ccc(F)cc12 (stereo not drawn),?,i,31.6µM*,31.6µM*
Cc1noc2c(NCc3ccncc3)cc(-c3cccc(C(F)(F)F)c3)nc12,-1.6%[70.6 µM],i,70.8µM*,50.1µM*
O=[S+]([O-])(c1cccc(C(F)(F)F)c1)N1CCC2(CCN(Cc3cccs3)c3ccccc3O2)CC1,23.3%,i,?,?
O=C(COc1ccccc1)N1CCC(Oc2cnc3c(ccn3-c3cncnc3)c2)CC1,-29.7%[70.6 µM],i,89.1µM*,-67.3%[138 µM]
COc1ccc2nc(C[C@@H]3C[C@@H](C(C)C)[C@H](CNC(=O)CCCC(=O)O)C=C3C)[nH]c2c1,-2.0%,i,0.0%,2.8%
CC(C)CNC(=O)C1c2ccccc2C(=O)N(Cc2ccccc2)C12CCCC2 (stereo not drawn),-13.0%,i,?,?
COc1ccccc1C(=O)N1C[C@@H](CO)[C@H](NC(=O)c2ccccc2)C1,·,·,i,-9.2%
Cc1cccc(-c2nocc2CCC(=O)NC(C)c2ccc(F)cc2)c1 (stereo not drawn),-5.8%,i,?,?
O=C1Cc2c(-c3cccc4ccccc34)n[nH]c2CN1CCc1ccncc1,-4.5%[70.6 µM],i,79.4µM*,?
CCN1CCC2(CCC1=O)CN(Cc1ccc(C)c3ccccc13)CCN2C (stereo not drawn),4.6%,i,79.4µM*,-11.4%
O=C(N1CCOCC2(C1)CN([S+](=O)([O-])c1ccccc1)C2)C1(c2ccccc2)CC1,-3.8%[70.6 µM],i,?,-22.7%[138 µM]
CC(C)C[C@@H]1N[C@H](C(=O)NCCN(C)C)Cc2cn(Cc3ccccn3)c3cccc1c23,0.4%[70.6 µM],i,?,28.2µM*
COc1ccc(CNC[C@H]2Cn3c(-c4ccc(Cl)cc4)cnc3CO2)cn1,-19.9%[70.6 µM],i,?,?
N#Cc1cccc(-c2ccnc(N[C@H]3CO[C@H]4[C@@H]3OC[C@H]4OC(=O)Nc3ccccc3)n2)c1,-10.1%,?,-28.4%,-12.0%
CNC(=O)c1cc(C2CC2)nc2c1c(C1CCCN(C(=O)c3ccccc3OC)C1)nn2C (stereo not drawn),·,·,-15.2%,-16.5%
COCc1ccc2c(c1)c(OC(C)(C)C(=O)N1CCN(CCO)CC1)nn2Cc1cccnc1,8.4%,i,i,35.5µM*
CC(=O)Nc1cccc(-c2ccc3c(n2)CN(Cc2ccccc2F)C(=O)CO3)c1,-11.8%[70.6 µM],i,?,?
COc1ccc(-c2cc3c(=O)n(CCNC(=O)c4cc(F)cc(F)c4)ccn3n2)cc1,-19.3%,2µM*,?,?
CC(C)c1nc2c(c(-c3ccc(O)cc3)n1)CN(C(=O)Nc1ccc(Cl)cc1)CC2,0.8%,i,?,?
COc1ccc(C(=O)N2CCCC(n3cc(-c4nc(C(C)C)no4)nn3)C2)cn1 (stereo not drawn),-0.4%,i,-3.6%,-23.4%
O=C(Nc1cnc(-c2ccc(Cl)cc2)nc1)c1ccccc1F,-23.3%,0.794µM*,-9.2%,2.5%
